# Laboratory results from the supplement of paper PMC4466140.
# How the values were obtained:
# Experiment in all cases: SPOT peptide array binding signal intensity (averaged, normalized) (arbitrary units (background-subtracted, floor 0; scale differs between SH3 domains)); higher = stronger binding of the SH3 domain to the peptide
# AgAbp1 = biological target: AgAbp1
# Method in brief: (§1)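 Four yeast species supplied the SH3 domains, which were expressed as GST fusions in E. coli BL21(DE3) and purified on glutathione Sepharose. Incubation with cellulose membranes carrying synthetic 15-mer peptides, cysteines exchanged for serines, ran overnight at 4°C at 10 μg/ml in TBS-based blocking buffer. Binding signal is reported as normalized, background-subtracted spot intensity averaged over replicates, in arbitrary units not shared between domains.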
# AgBbc1 = biological target: AgBbc1
# Method in brief: as §1
# AgBem1-D1 = biological target: AgBem1-D1
# Method in brief: as §1
# AgBzz1-D1 = biological target: AgBzz1-D1
# Method in brief: as §1
# AgBzz1-D2 = biological target: AgBzz1-D2
# Method in brief: as §1
# AgCyk3 = biological target: AgCyk3
# Method in brief: as §1
# AgFus1 = biological target: AgFus1
# Method in brief: as §1
# AgHof1 = biological target: AgHof1
# Method in brief: as §1
# AgHse1 = biological target: AgHse1
# Method in brief: as §1
# AgLsb1 = biological target: AgLsb1
# Method in brief: as §1
# AgLsb4 = biological target: AgLsb4
# Method in brief: as §1
# AgMyo5 = biological target: AgMyo5
# Method in brief: as §1
# AgNbp2 = biological target: AgNbp2
# Method in brief: as §1
# AgRvs167 = biological target: AgRvs167
# Method in brief: as §1
# AgSho1 = biological target: AgSho1
# Method in brief: as §1
# AgSla1-D1-D2 = biological target: AgSla1-D1-D2
# Method in brief: as §1
# AgSla1-D3 = biological target: AgSla1-D3
# Method in brief: as §1
# CaAbp1-D1 = biological target: CaAbp1-D1
# Method in brief: as §1
# CaAbp1-D2 = biological target: CaAbp1-D2
# Method in brief: as §1
# CaBbc1 = biological target: CaBbc1
# Method in brief: as §1
# CaBem1-D1 = biological target: CaBem1-D1
# Method in brief: as §1
# CaBzz1-D1 = biological target: CaBzz1-D1
# Method in brief: as §1
# CaBzz1-D2 = biological target: CaBzz1-D2
# Method in brief: as §1
# CaCyk3 = biological target: CaCyk3
# Method in brief: as §1
# CaFus1 = biological target: CaFus1
# Method in brief: as §1
# CaHof1 = biological target: CaHof1
# Method in brief: as §1
# CaHse1 = biological target: CaHse1
# Method in brief: as §1
# CaLsb1 = biological target: CaLsb1
# Method in brief: as §1
# CaLsb4 = biological target: CaLsb4
# Method in brief: as §1
# CaMyo5 = biological target: CaMyo5
# Method in brief: as §1
# CaNbp2 = biological target: CaNbp2
# Method in brief: as §1
# CaRvs167 = biological target: CaRvs167
# Method in brief: as §1
# CaRvs167-3 = biological target: CaRvs167-3
# Method in brief: as §1
# CaSho1 = biological target: CaSho1
# Method in brief: as §1
# CaSla1-D1-D2 = biological target: CaSla1-D1-D2
# Method in brief: as §1
# CaSla1-D3 = biological target: CaSla1-D3
# Method in brief: as §1
# ScAbp1 = biological target: ScAbp1
# Method in brief: as §1
# ScBbc1 = biological target: ScBbc1
# Method in brief: as §1
# ScBem1-D1 = biological target: ScBem1-D1
# Method in brief: as §1
# ScBzz1-D1 = biological target: ScBzz1-D1
# Method in brief: as §1
# ScBzz1-D2 = biological target: ScBzz1-D2
# Method in brief: as §1
# ScCyk3 = biological target: ScCyk3
# Method in brief: as §1
# ScFus1 = biological target: ScFus1
# Method in brief: as §1
# ScHof1 = biological target: ScHof1
# Method in brief: as §1
# ScHse1 = biological target: ScHse1
# Method in brief: as §1
# ScLsb1 = biological target: ScLsb1
# Method in brief: as §1
# ScLsb2 = biological target: ScLsb2
# Method in brief: as §1
# ScLsb3 = biological target: ScLsb3
# Method in brief: as §1
# ScLsb4 = biological target: ScLsb4
# Method in brief: as §1
# ScMyo3 = biological target: ScMyo3
# Method in brief: as §1
# ScMyo5 = biological target: ScMyo5
# Method in brief: as §1
# ScNbp2 = biological target: ScNbp2
# Method in brief: as §1
# ScPex13 = biological target: ScPex13
# Method in brief: as §1
# ScRvs167 = biological target: ScRvs167
# Method in brief: as §1
# ScSho1 = biological target: ScSho1
# Method in brief: as §1
# ScSla1-D1-D2 = biological target: ScSla1-D1-D2
# Method in brief: as §1
# ScSla1-D3 = biological target: ScSla1-D3
# Method in brief: as §1
# SpAbp1-D1 = biological target: SpAbp1-D1
# Method in brief: as §1
# SpBbc1 = biological target: SpBbc1
# Method in brief: as §1
# SpBzz1-D1 = biological target: SpBzz1-D1
# Method in brief: as §1
# SpBzz1-D2 = biological target: SpBzz1-D2
# Method in brief: as §1
# SpCyk3 = biological target: SpCyk3
# Method in brief: as §1
# SpHof1 = biological target: SpHof1
# Method in brief: as §1
# SpHof1-2 = biological target: SpHof1-2
# Method in brief: as §1
# SpHof1-3 = biological target: SpHof1-3
# Method in brief: as §1
# SpHse1 = biological target: SpHse1
# Method in brief: as §1
# SpLsb1 = biological target: SpLsb1
# Method in brief: as §1
# SpLsb4 = biological target: SpLsb4
# Method in brief: as §1
# SpMyo1 = biological target: SpMyo1
# Method in brief: as §1
# SpNbp2 = biological target: SpNbp2
# Method in brief: as §1
# SpPex13 = biological target: SpPex13
# Method in brief: as §1
# SpRvs167 = biological target: SpRvs167
# Method in brief: as §1
# SpSla1-D1-D2 = biological target: SpSla1-D1-D2
# Method in brief: as §1
# SpSla1-D3 = biological target: SpSla1-D3
# Method in brief: as §1
binder,measurement,setting,value
LTRRFPFLFPFDTRM,SPOT peptide array binding signal intensity,AgAbp1,4
same,SPOT peptide array binding signal intensity,AgBbc1,≤ 0
same,SPOT peptide array binding signal intensity,AgBem1-D1,47
same,SPOT peptide array binding signal intensity,AgBzz1-D1,13
same,SPOT peptide array binding signal intensity,AgBzz1-D2,27
same,SPOT peptide array binding signal intensity,AgCyk3,1
same,SPOT peptide array binding signal intensity,AgFus1,198
same,SPOT peptide array binding signal intensity,AgHof1,43.5
same,SPOT peptide array binding signal intensity,AgHse1,1430
same,SPOT peptide array binding signal intensity,AgLsb1,1.75
same,SPOT peptide array binding signal intensity,AgLsb4,18
same,SPOT peptide array binding signal intensity,AgMyo5,1.5
same,SPOT peptide array binding signal intensity,AgNbp2,36
same,SPOT peptide array binding signal intensity,AgRvs167,3.33
same,SPOT peptide array binding signal intensity,AgSho1,21
same,SPOT peptide array binding signal intensity,AgSla1-D1-D2,25.5
same,SPOT peptide array binding signal intensity,AgSla1-D3,4
same,SPOT peptide array binding signal intensity,CaAbp1-D1,573
same,SPOT peptide array binding signal intensity,CaAbp1-D2,155
same,SPOT peptide array binding signal intensity,CaBbc1,3.25
same,SPOT peptide array binding signal intensity,CaBem1-D1,7
same,SPOT peptide array binding signal intensity,CaBzz1-D1,40
same,SPOT peptide array binding signal intensity,CaBzz1-D2,12.5
same,SPOT peptide array binding signal intensity,CaCyk3,8
same,SPOT peptide array binding signal intensity,CaFus1,1040
same,SPOT peptide array binding signal intensity,CaHof1,0.5
same,SPOT peptide array binding signal intensity,CaHse1,83.5
same,SPOT peptide array binding signal intensity,CaLsb1,≤ 0
same,SPOT peptide array binding signal intensity,CaLsb4,9.5
same,SPOT peptide array binding signal intensity,CaMyo5,13.8
same,SPOT peptide array binding signal intensity,CaNbp2,249
same,SPOT peptide array binding signal intensity,CaRvs167,10.2
same,SPOT peptide array binding signal intensity,CaRvs167-3,43.2
same,SPOT peptide array binding signal intensity,CaSho1,892
same,SPOT peptide array binding signal intensity,CaSla1-D1-D2,30.5
same,SPOT peptide array binding signal intensity,CaSla1-D3,20
same,SPOT peptide array binding signal intensity,ScAbp1,39
same,SPOT peptide array binding signal intensity,ScBbc1,0.5
same,SPOT peptide array binding signal intensity,ScBem1-D1,14
same,SPOT peptide array binding signal intensity,ScBzz1-D1,10
same,SPOT peptide array binding signal intensity,ScBzz1-D2,10
same,SPOT peptide array binding signal intensity,ScCyk3,374
same,SPOT peptide array binding signal intensity,ScFus1,289
same,SPOT peptide array binding signal intensity,ScHof1,0.5
same,SPOT peptide array binding signal intensity,ScHse1,1600
same,SPOT peptide array binding signal intensity,ScLsb1,≤ 0
same,SPOT peptide array binding signal intensity,ScLsb2,≤ 0
same,SPOT peptide array binding signal intensity,ScLsb3,27.5
same,SPOT peptide array binding signal intensity,ScLsb4,≤ 0
same,SPOT peptide array binding signal intensity,ScMyo3,2.5
same,SPOT peptide array binding signal intensity,ScMyo5,1.5
same,SPOT peptide array binding signal intensity,ScNbp2,128
same,SPOT peptide array binding signal intensity,ScPex13,≤ 0
same,SPOT peptide array binding signal intensity,ScRvs167,14.3
same,SPOT peptide array binding signal intensity,ScSho1,335
same,SPOT peptide array binding signal intensity,ScSla1-D1-D2,7
same,SPOT peptide array binding signal intensity,ScSla1-D3,7.5
same,SPOT peptide array binding signal intensity,SpAbp1-D1,195
same,SPOT peptide array binding signal intensity,SpBbc1,≤ 0
same,SPOT peptide array binding signal intensity,SpBzz1-D1,53.5
same,SPOT peptide array binding signal intensity,SpBzz1-D2,≤ 0
same,SPOT peptide array binding signal intensity,SpCyk3,11.5
same,SPOT peptide array binding signal intensity,SpHof1,72.5
same,SPOT peptide array binding signal intensity,SpHof1-2,11.5
same,SPOT peptide array binding signal intensity,SpHof1-3,1320
same,SPOT peptide array binding signal intensity,SpHse1,1740
same,SPOT peptide array binding signal intensity,SpLsb1,≤ 0
same,SPOT peptide array binding signal intensity,SpLsb4,≤ 0
same,SPOT peptide array binding signal intensity,SpMyo1,7
same,SPOT peptide array binding signal intensity,SpNbp2,69
same,SPOT peptide array binding signal intensity,SpPex13,14
same,SPOT peptide array binding signal intensity,SpRvs167,2.17
same,SPOT peptide array binding signal intensity,SpSla1-D1-D2,2.5
same,SPOT peptide array binding signal intensity,SpSla1-D3,5
